Results on 101 compounds are retold here after ChEMBL document CHEMBL3988442, “University of Dundee, Small-Polar-MMV Screening Library” (2021).

The structures appear in SMILES notation. Screen size: about 48,000 compounds; about 13,000 (27%) showed an effect of 50% or more. This is one part of the list.

This assay has as its system Wolbachia pipientis. Put plainly: Anti-Wolbachia Cell-Based Screen. Format: functional. The conditions noted are these: 5 µM. The arrangement: scale not given: in the data most compounds retested in dose-response had high values.
Regarding `CCN1CCN(C(=O)C(C)N2CCc3cncnc3C2)CC1` (stereo unspecified), the “Percent Effect” value is listed as 4.565%.

`CC(Cc1ccco1)NC(=O)NCc1ncnn1C` (stereo unspecified): the “Percent Effect” value was 9.946%.

On to `Cc1ccc(S(=O)(=O)N2C[C@H]3C[C@H](NC(=O)c4ccnn4C)[C@H]3C2)cc1`, for which the “Percent Effect” value was -12.92%.

Take `CCCn1nc(-c2nc(Cc3ccc(OC)cc3)no2)ccc1=O`: the “Percent Effect” value is -20.77%.

Regarding `O=C(CC1CCCC1)NCCn1ccc(-c2ccccn2)n1`, the “Percent Effect” value was -10.47%.

For `O=C(Cc1ccc2c(c1)CCC2)N1CCCC1Cn1cccn1` (stereo unspecified), the “Percent Effect” value is recorded as 137.3%.

For the compound `CCc1ncncc1C(=O)NCCNc1ncnc2sccc12`, the “Percent Effect” value was determined as -23.73%.

`CN(Cc1cc(Br)cn1C)C(=O)c1ccon1`: the “Percent Effect” value is -0.2013%.

`O=C(c1cccc(F)c1)N1CCc2ncc(Cn3cccn3)n2CC1`: the “Percent Effect” value is 90.68%.

For the compound `Cc1nn(C)c2cn(C(C)C(=O)NCc3cccnc3)nc12` (stereo unspecified), the “Percent Effect” value is on record as 6.41%.

As to `O=C(O)c1nnn(Cc2cccc(C(F)(F)F)c2)c1-c1ccncc1`, the “Percent Effect” value is reported as -2.735%.

In the case of `NC(=O)NC(=O)CCn1ccc(-c2ccsc2)n1`, the “Percent Effect” value is -12.21%.

`CN(C)C(=O)CN1C[C@@H]2CC[C@H](C1)N(C(=O)CCn1cncn1)C2`: the “Percent Effect” value came out at -10.88%.

`O=C(NCCNS(=O)(=O)c1ccc2c(c1)CCCC2)c1ccoc1`: the “Percent Effect” value was 1.057%.

With `CC(C)c1ccc(CNC(C)c2ccc(S(=O)(=O)N(C)C)cc2)cc1` (stereo unspecified), the “Percent Effect” value turned out to be 1.332%.

For the compound `O=C(CCc1ccccc1F)NS(=O)(=O)c1ccc2c(c1)OCCCO2`, the “Percent Effect” value was 3.529%.

Turning to `Cc1ccc(-c2nc(CSCCC(=O)NC(N)=O)co2)c(C)c1`, the “Percent Effect” value is recorded as 110.2%.

In the case of `COCC(C)NC(=O)c1nnn(-c2ccc(Br)cc2)n1` (stereo unspecified), the “Percent Effect” value came out at 4.837%.

For the compound `CC(C)Oc1cccc(C(O)CNC(=O)Nc2cccs2)c1` (stereo unspecified), the “Percent Effect” value came to -15.38%.

On to `CCS(=O)(=O)N1CCCC(Cc2cnccn2)C1` (stereo unspecified), for which the “Percent Effect” value was determined as 118.2%.

Take `Cc1csc(CCNC(=O)c2cc3c(nc2O)CCC(C)C3)n1` (stereo unspecified): the “Percent Effect” value came to -7.199%.

For `O=C(N[C@@H]1CN(c2ncccn2)C[C@@H]2CCCO[C@@H]21)c1cnccn1.O=C(O)C(F)(F)F`, the “Percent Effect” value is on record as -32.47%.

Consider `O=S(=O)(Cc1ccccc1)NCc1ccnc(O)c1`, for which the “Percent Effect” value is recorded as -8.436%.

Turning to `CCCC(=O)N1CCC(Nc2ncc(Br)cn2)CC1`, the “Percent Effect” value was determined as -8.622%.

As for `CCC(CO)N(Cc1ccccn1)C(=O)c1ncccc1C` (stereo unspecified), the “Percent Effect” value was -0.3576%.

In the case of `c1cn(Cc2ccc(N3CCCN(C4CCCC4)CC3)nc2)cn1`, the “Percent Effect” value was determined as 96.41%.

On to `CC(Nc1ccc(CC(=O)N(C)C)cc1)C(=O)N(C)CCC#N` (stereo unspecified), for which the “Percent Effect” value was 3.748%.

As to `COc1ccc(Oc2ncccc2C(N)=O)cc1CN1CCCC1`, the “Percent Effect” value is listed as -15.13%.

As for `COC(=O)C1(NCc2nc(C)c(C)o2)CCC(C)CC1` (stereo unspecified), the “Percent Effect” value is given as -8.144%.

With `O=C(COc1cccc(Br)c1)N1CCOCC1c1ncon1` (stereo unspecified), the “Percent Effect” value is listed as -1.613%.

As to `CCOc1cc(C(=O)N2CCCC(c3noc(CC)n3)C2)ccn1` (stereo unspecified), the “Percent Effect” value is 112.4%.

Take `Cc1cc(NC(=O)NCC(O)c2ccc(Cl)cc2Cl)n(C)n1` (stereo unspecified): the “Percent Effect” value is on record as 1.838%.

As for `CC(C)N(C)C(=O)C1=NOC2(CCN(C(=O)c3ccnnc3)C2)C1` (stereo unspecified), the “Percent Effect” value came out at 97.08%.

On to `Cn1cc(CCCN2CCN(Cc3cccc(O)c3)CC2)cn1`, for which the “Percent Effect” value is 5.998%.

`O=C1COc2ccc(C(=O)NS(=O)(=O)c3ccc(F)cc3F)cc2N1`: the “Percent Effect” value is on record as 1.32%.

In the case of `CC(C)c1n[nH]c(C(=O)NC(C)c2ccncc2)c1Br` (stereo unspecified), the “Percent Effect” value came out at 112.2%.

As for `CCN(CC1CCOC1)C(=O)NCc1nnc2n1CCCCC2` (stereo unspecified), the “Percent Effect” value was 91.82%.

For `NS(=O)(=O)CCNC(=O)c1ccc(-c2ccc(F)cc2)cc1F`, the “Percent Effect” value is -11.53%.

Turning to `Cn1c(NC(=O)CCS(=O)(=O)C2CCCC2)nc2cc(Cl)ccc21`, the “Percent Effect” value was 1.786%.

On to `Cc1ccc(C2CSCCN2CCS(C)(=O)=O)cc1` (stereo unspecified), for which the “Percent Effect” value is on record as -9.324%.

Take `COCC(NC(=O)NCc1cccc(Cl)c1)c1ccco1` (stereo unspecified): the “Percent Effect” value is 4.656%.

On to `CN(C)c1cc(C(=O)NCC2(c3cccc(F)c3)CCOCC2)ccn1`, for which the “Percent Effect” value is on record as -10.3%.

Turning to `CC(C)(C)N1CC(C(=O)N2CCN(CCn3cncn3)CC2)CC1=O` (stereo unspecified), the “Percent Effect” value is -32.16%.

Take `Cc1c(CNC(=O)Nc2cccc3c2CCN3C)cnn1C`: the “Percent Effect” value stood at -8.63%.

For the compound `CCN(C)S(=O)(=O)N(Cc1cscn1)c1ccccc1`, the “Percent Effect” value is listed as -21.13%.

For the compound `CNS(=O)(=O)c1cc(C(=O)NC2COc3ccccc32)cc(C)c1C` (stereo unspecified), the “Percent Effect” value was 105.8%.

As to `O=C(CNc1cc(F)ccc1OC(F)F)NCC(F)(F)F`, the “Percent Effect” value came to -13.2%.

Regarding `COCc1cn(CC2CCN(Cc3cc(C)[nH]n3)CC2)nn1`, the “Percent Effect” value was found to be 114.7%.

Turning to `O=C(C1CCOCC1)N1C[C@H]2C[C@H](OCc3ccccc3)C[C@H]2C1`, the “Percent Effect” value was determined as 85.95%.

As for `CS(=O)(=O)N1CCN(c2ccnc(N3CCCCC3)n2)CC1`, the “Percent Effect” value is listed as 0.3412%.

Turning to `CS(=O)(=O)NC(=O)CCc1cccc(OC2CCCC2)c1`, the “Percent Effect” value worked out at 2.726%.

For the compound `CN(C)C1(CNc2ncc(Br)cn2)CCOCC1`, the “Percent Effect” value came out at 25.75%.

`NC(=O)C1CCN(CC(=O)N(Cc2ccccc2)Cc2nccs2)CC1`: the “Percent Effect” value turned out to be 113.3%.

Regarding `COc1cccc(S(=O)(=O)NC(=O)CC2CCCO2)c1` (stereo unspecified), the “Percent Effect” value amounted to 94.52%.

As to `Cc1ncc(S(C)(=O)=O)c(N2Cc3ccccc3C2)n1`, the “Percent Effect” value is listed as 20.01%.

Regarding `O=C(c1scc2c1OCCO2)N1CCOC(CCc2ccccc2)C1` (stereo unspecified), the “Percent Effect” value is recorded as -26.43%.

With `Cc1ccc(S(=O)(=O)N2CC[C@@H]3C[C@H](NC(=O)c4ccncc4)[C@@H]32)cc1`, the “Percent Effect” value amounted to 124.2%.

Regarding `CCc1nc(N)nc(N(C)Cc2nncn2CCOC)c1C`, the “Percent Effect” value is given as -4.118%.

Take `CSCCCN1CCn2nc(CNC(=O)N(C)C)cc2C1`: the “Percent Effect” value is listed as -17.64%.

For `CC(C)N(C)Cc1n[nH]c2c1CCN(C(=O)c1ccc[nH]1)C2.O=C(O)C(F)(F)F`, the “Percent Effect” value is 99.94%.

For the compound `Cc1noc(C)c1-c1cccc(C2CCN(CC(=O)N(C)C)CC2)n1`, the “Percent Effect” value is 159.5%.

`N#CC1(C(=O)N2C[C@H]3CC[C@@H]2CN(Cc2ccncc2)C3)CCOCC1`: the “Percent Effect” value is -3.393%.

Turning to `CC(=O)NCCc1nc(C(C)C)nn1-c1ccncc1C`, the “Percent Effect” value is on record as -7.062%.

As to `CCCc1n[nH]c(C2CN(C(=O)CCCn3cccn3)CCO2)n1` (stereo unspecified), the “Percent Effect” value is on record as -7.162%.

Regarding `Cc1cnn(CC2CCCN2CC(=O)Nc2nccs2)c1` (stereo unspecified), the “Percent Effect” value was 91.79%.

For `COc1cc(CNCCNC(=O)c2ccc(O)cc2)ccc1SC`, the “Percent Effect” value is -8.251%.

Consider `CC1CCC(O)(Cn2ncnc2-c2cccc(C#N)c2)CC1` (stereo unspecified), for which the “Percent Effect” value is on record as -11.33%.

On to `Cl.O=C(NCCn1nc(C2CCNC2)c2cccnc21)c1ccccc1` (stereo unspecified), for which the “Percent Effect” value was determined as 112%.

On to `Cc1cc(C)cc(C2(C(=O)NC(C)Cn3ccnc3)CC2)c1` (stereo unspecified), for which the “Percent Effect” value is listed as -3.779%.

As to `CC(C)CC(C)NCc1cccnc1N1CCOCC1` (stereo unspecified), the “Percent Effect” value is 1.673%.

With `O=S(=O)(c1ccc(Cl)cc1)N1CCN(CCCn2ccnc2)CC1`, the “Percent Effect” value is -9.759%.

Take `O=c1[nH]c2ccccc2c(=O)n1Cc1nnnn1C1CC1`: the “Percent Effect” value was -11.16%.

With `COCCN1CCC2(COCCN(Cc3ccc4c(c3)OCO4)C2)C1.O=C(O)C(F)(F)F.O=C(O)C(F)(F)F` (stereo unspecified), the “Percent Effect” value was determined as 1.486%.

For `CCn1cc(CN2CCCn3nc(CCC(=O)NCCO)cc3C2)cn1`, the “Percent Effect” value is recorded as -3.785%.

With `Cc1nnc(CN2CCC3(CCC(=O)N(C4CC4)C3)CC2)o1`, the “Percent Effect” value is given as 3.003%.

On to `O=C1C(N2CCN(c3ccccc3Cl)CC2)CCN1C1CCOCC1` (stereo unspecified), for which the “Percent Effect” value was -17.41%.

Consider `CCc1noc(C2CCCCN2C(=O)c2nnc3ccccc3n2)n1` (stereo unspecified), for which the “Percent Effect” value is 13%.

As to `Cc1cccc(C(=O)N(C)C2CCN(c3ccccn3)CC2)c1C`, the “Percent Effect” value is reported as 141.7%.

With `CNc1nc2c(s1)C(=O)CN(C(=O)[C@@H](N)Cc1cccc(OC)c1)C2`, the “Percent Effect” value was determined as 113.9%.

Regarding `c1nc2n(n1)CC(NCc1csc(-c3ccsc3)n1)CC2` (stereo unspecified), the “Percent Effect” value is recorded as -11.03%.

For `Cn1nc(C(C)(C)C)cc1NC(=O)Cn1ccccc1=O`, the “Percent Effect” value was 13.92%.

With `Cc1c[nH]nc1C1CN(Cc2cnn(-c3ccccc3C(=O)O)c2)C1`, the “Percent Effect” value stood at 143.7%.

With `O=C(O)C1(n2ccc(-c3ccco3)n2)CCN(Cc2cccnc2)CC1`, the “Percent Effect” value is 100.5%.

As for `O=C1NC2(Cc3ccccc31)CN(CC1CCNCC1)C2`, the “Percent Effect” value stood at 115.6%.

Regarding `CN(Cc1cncnc1)[C@H]1CN(C(=O)c2ccco2)[C@@H]2CCCO[C@@H]21`, the “Percent Effect” value was determined as 83.44%.

For the compound `COCC(=O)NC[C@@]1(COc2cccnc2)C[C@@H](O)[C@@H](O)C1.Cl`, the “Percent Effect” value was -0.8237%.

On to `Cc1n[nH]cc1CNCC(c1ccsc1)N(C)C` (stereo unspecified), for which the “Percent Effect” value is 26.65%.

As for `NC(=O)CC1CCN(C(=O)CCOc2ccc(Cl)cc2)CC1`, the “Percent Effect” value is -10.96%.

As to `CN(C)C(=O)CN1C[C@@H]2CC[C@H](C1)N(C(=O)CCCn1cncn1)C2`, the “Percent Effect” value was 9.651%.

On to `CCc1noc(C(C)N2CCN(Cc3noc(C4CC4)n3)CC2)n1` (stereo unspecified), for which the “Percent Effect” value is on record as 3.435%.

`CCN(CC(=O)N(C)C)S(=O)(=O)c1cnc2c(c1)c(C)nn2C`: the “Percent Effect” value was 5.433%.

Consider `O=C(CC1=CCCCC1)Nc1ccc(CN2C(=O)CCC2=O)cc1`, for which the “Percent Effect” value was -15.48%.

For `CC1CCN(CC(O)CNc2ccccn2)CC1` (stereo unspecified), the “Percent Effect” value is reported as -1.4%.

With `COc1ccc2c(=O)n(CC3CCNC3)ccc2c1OC` (stereo unspecified), the “Percent Effect” value amounted to 10.36%.

As for `COC(=O)c1ccc(C(=O)NCc2ccco2)nc1`, the “Percent Effect” value is reported as -23.57%.

In the case of `CC(C)(O)CN1CCN(C(=O)c2cccc3[nH]ncc23)CC1`, the “Percent Effect” value is on record as 5.71%.

As for `CC(C)(C)c1cc(=O)[nH]c(-c2ccccc2CN2CCC[C@@H](O)C2)n1`, the “Percent Effect” value is listed as -11.42%.

`Cc1cc(C(=O)N2CCCC(n3cccn3)C2)c(C)n1C1CC1` (stereo unspecified): the “Percent Effect” value was determined as 121.6%.

For `Clc1cncc(NCc2cccc(COC3CCOCC3)c2)n1`, the “Percent Effect” value is -1.49%.

With `CC(=O)N1CCN(Cc2ccsc2)CC2(CC(=O)N(C)C2)C1.O=C(O)C(F)(F)F` (stereo unspecified), the “Percent Effect” value is recorded as 101.7%.

Consider `CC(=O)Nc1nc(CN2CCCC2Cn2cc(C)cn2)cs1` (stereo unspecified), for which the “Percent Effect” value amounted to -0.668%.
